High-throughput results (PubChem BioAssay)
Pf apPOL inh – Pf-apPOL DNA polymerase inhibition | hit rate 0.25% among 210,000 | inhibition, % at 10 µM | Recombinant Pf-apPOL, molecular beacon fluorescence, 1.5 h
mHTT-CaM PPI inh – inhibitors of human mutant huntingtin-calmodulin interaction. P42858. AlphaScreen His-mHTT/GST-CaM binding, luminescence. inhibition, % at 15 µM. hit rate 3.6% among 190,000. AID 1671202
A number is an active result; . = inactive; / = no result shown. The full list was thinned out, with hits kept by preference. Rule as the data show it: active = inhibition above about 50%; inactive = the rest.

SMILES | Pf apPOL inh | mHTT-CaM PPI inh
CCOc1ccc(S(=O)(=O)N2CCOCC2)cc1-c1nc2c(C(C)(C)C)nn(C)c2c(=O)[nH]1 | . | .
O=C(NCCNC(=O)c1ccc(F)c(F)c1)c1ccc(NC(=O)c2ccc(F)cc2)cc1 | . | 69
COCCn1c(SCC(=O)Nc2nc(C)cs2)nnc1-c1c[nH]c2ccccc12 | . | .
COc1ccc(C2C3=C(CCCC3=O)Nc3nc(-c4ccccc4)nn32)cc1OC (stereo not given) | . | 76
Cc1sc2ccn(C)c(=O)c2c1C(=O)N1CCCCCC1 | . | .
c1ccc(-c2csc(NCc3ccco3)n2)cc1 | . | .
COC(=O)c1cc(Nc2ccc3c(c2)OCO3)c2cccc(F)c2n1 | . | 51
Cc1cc(C(c2cc(C)c(N)c(C)c2)c2ccco2)cc(C)c1N | . | .
COc1cc(C2CC(=O)Nc3n[nH]c(C)c32)ccc1OCc1cccc(Cl)c1 (stereo not given) | . | 55.5
COc1ccccc1NC(=O)c1c(NCc2cccnc2)sc2c1CCC2 | . | 74
Cc1nc2c(C(=O)N3CCCCC3)cnn2c(C)c1Cc1ccc(Cl)cc1 | . | 100
COc1cccc(C2C=C(c3ccc(C)cc3)Nc3ncnn32)c1 (stereo not given) | . | .
Cc1nn(C)c(C)c1CNC(=O)C1CCc2sc(C(=O)N3CCCCC3)cc2C1 (stereo not given) | . | .
COc1ccc2c(c1)c(=O)c1ccccc1n2CC(=O)Nc1ccc(C(F)(F)F)cc1 | . | .
O=C(CSc1nc(-c2ccccc2)cc(-c2ccccc2)n1)N=C1NC(=O)CS1 | . | 61
Cc1ccc(Nc2nc(-c3ccc(F)cc3)cs2)cc1 | . | .
O=C(Cc1csc(NC(=O)c2cnccn2)n1)Nc1cccc(C(F)(F)F)c1 | . | 84.4
Cc1nc2nc(SCC(=O)NCC3CCCO3)nn2c(C)c1Cc1ccccc1Cl (stereo not given) | . | .
Cc1ccc(NC(=O)CN2CCc3ccccc3C2C(=O)N2CCCC2)cc1Cl (stereo not given) | . | 64
Cn1cc(CN2CCC(C(=O)NCc3ccco3)CC2)c2cc(Cl)ccc21 | . | .
CCOc1cccc(N2C(=O)NC(=O)/C(=C\c3ccc(Oc4ccc([N+](=O)[O-])cn4)cc3)C2=O)c1 | . | 50.0
COc1ccc(C(=O)NN2CCOCC2)c(OC)c1 | . | .
O=C(Cn1[nH]c2c(cnc3ccc(F)cc32)c1=O)Nc1cccc(C(F)(F)F)c1 | . | .
CC1OC(Nc2cccc([N+](=O)[O-])c2)C(O)C(O)C1O (stereo not given) | . | .
O=S(=O)(Nc1nc2n(n1)C(c1ccccc1)C=C(c1ccc(Cl)cc1)N2)c1ccccc1 (stereo not given) | . | .
SMILES | Pf apPOL inh | mHTT-CaM PPI inh
CC(=O)Nc1ccc(Nc2nc(-c3ccccc3)cs2)cc1 | . | .
Brc1cccc(-c2cn3c(n2)sc2ccccc23)c1 | . | .
O=C(O)c1cc(NS(=O)(=O)c2ccc(Cl)cc2)cc(C(=O)O)c1 | 71.4 | .
CC(C)CC(=O)Nc1nnc2ccccn12 | . | .
CC(=O)NCCc1nc2ccccc2n1Cc1ccccc1F | . | .
O=S(=O)(c1cccc2nsnc12)N1CCCn2nc(-c3ccncc3)cc2C1 | . | .
COc1ccc(C(=O)Nc2c3c(nn2-c2ccc(F)cc2)CS(=O)(=O)C3)cc1OC | . | .
Cc1ccccc1NC(=O)N1CCC2(CC1)Nc1cc(F)ccc1-n1cccc12 | . | .
Cc1ccccc1CC(=O)Nc1c(C)nc2scc(C)n2c1=O | . | .
CCOc1cccc2sc(N(Cc3cccnc3)C(=O)CN(C)S(C)(=O)=O)nc12 | . | .
Cc1cccc(OCC(=O)N2CCCC2c2nc(-c3cccc(Cl)c3)no2)c1 (stereo not given) | . | 78.4
O=C1Nc2ccc(Br)cc2/C1=C/c1ccc(Cl)cc1 | . | .
CCOc1ccccc1CNC(=O)c1cc(NC(C)=O)cc2nc(C)ccc12 | . | .
C[N+]1(CC(O)COc2ccc(C34CC5CC(CC(C5)C3)C4)cc2)CCCC1 (stereo not given) | . | 52
Cc1ccc(C(=O)N2CCC(CCNS(=O)(=O)c3ccc(C)cc3)CC2)cc1 | . | .
CC(C)(C)n1nc2c(c1NC(=O)c1cccc(Cl)c1)CSC2 | . | .
COc1nn(C)cc1C(=O)N1CCCC(c2nnc(-c3ccc4c(c3)OCO4)o2)C1 (stereo not given) | . | .
COc1cc(/C=C2\C(=O)NN(c3ccc(I)cc3)C2=O)cc(OC)c1O | . | 61.0
CCCNC(=O)C1CCCN(c2nnc3ccc(C(F)(F)F)cn23)C1 (stereo not given) | . | .
CCC(Sc1nc2n[nH]c(C)c2c(=N)n1-c1ccc(Cl)c(C)c1)C(=O)NCCOC (stereo not given) | . | 52.0
CCOC(=O)c1c(NC(=O)c2c(C)cnn2C)sc2ccccc12 | . | .
O=S(=O)(NC1CCCc2ccccc21)c1ccc2nc(-c3ccccc3)[nH]c2c1 (stereo not given) | . | .
COc1ccc(NC(=O)c2ccccc2C)c(OC)c1 | . | .
Cc1ccc(CNC(=O)C2(C)CCCN(C(=O)Nc3ccc(C)cc3Cl)C2)cc1 (stereo not given) | . | .
Cc1ccc(C(=O)N=C2SCCN2C(=O)c2ccc(C)s2)s1 | . | 87
CCOC(=O)C1CCCN(C(=O)C2CC(=O)N(c3ccc(F)cc3)C2)C1 (stereo not given) | . | .
